According to PubChem BioAssay AID1903 (Southern Research Specialized Biocontainment Screening …, 2009):
Out of some 310,000 compounds screened, about 1,200 (0.39%) were called active. The rule behind the calls is not given here. Not all results are given here. Measured potencies and affinities stand elsewhere.

target: Large T antigen (Simian virus 40) (UniProt P03070); test: SV40 large T antigen inhibitors, biochemical (AID 1903); details: SV40 large T antigen ATPase/helicase inhibition assay; at 20 µM; hits give high values
Sequence (P03070 whole entry, looked up): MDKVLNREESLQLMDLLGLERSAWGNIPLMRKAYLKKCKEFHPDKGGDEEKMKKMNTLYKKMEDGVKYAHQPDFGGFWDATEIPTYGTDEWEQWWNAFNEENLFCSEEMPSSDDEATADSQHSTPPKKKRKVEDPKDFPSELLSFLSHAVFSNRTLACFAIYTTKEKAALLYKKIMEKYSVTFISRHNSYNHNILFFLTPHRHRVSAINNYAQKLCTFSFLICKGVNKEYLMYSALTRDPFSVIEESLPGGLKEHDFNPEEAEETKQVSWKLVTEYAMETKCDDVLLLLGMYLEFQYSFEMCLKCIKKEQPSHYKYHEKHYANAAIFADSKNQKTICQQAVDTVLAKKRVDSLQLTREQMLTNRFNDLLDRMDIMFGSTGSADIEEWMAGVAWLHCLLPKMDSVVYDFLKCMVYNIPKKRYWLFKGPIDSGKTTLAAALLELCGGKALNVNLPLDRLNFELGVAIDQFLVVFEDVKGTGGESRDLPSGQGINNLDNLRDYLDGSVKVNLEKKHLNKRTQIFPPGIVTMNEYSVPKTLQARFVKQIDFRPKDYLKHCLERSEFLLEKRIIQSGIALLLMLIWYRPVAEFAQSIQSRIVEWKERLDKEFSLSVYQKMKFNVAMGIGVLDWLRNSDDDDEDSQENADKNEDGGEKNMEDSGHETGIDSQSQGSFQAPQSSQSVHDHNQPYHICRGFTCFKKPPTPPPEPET

inhibition, inactive:
Cc1ccc(NS(=O)(=O)c2cc(C(=O)N(C)C)ccc2C)cc1C 7.8%
CC(=O)Nc1ccc(NC(=O)CCOc2ccccc2C)cc1 9.91%
O=C(NCCc1nnc2ccc(N3CCCCCC3)nn12)c1ccccc1F 10%
COc1ccc(C(=O)NCC(C)(C)CNC(=O)c2ccc(OC)cc2)cc1 11.7%
CCN(CC)c1ccc(CN(C(=O)c2ccco2)C2CCS(=O)(=O)C2)cc1 (centres undefined) 21.8%
COC(=O)C1=C(C(=O)OC)[C@@H]2N(C)c3ccc(OC)cc3[C@@]23C[C@@H](C(=O)OC)N(S(=O)(=O)c2ccc([N+](=O)[O-])cc2)C3=N1 1.76%
CCOC(=O)C1=NN(c2ccc(C)cc2)CC1C(=O)OC (centres undefined) 7.97%
CCOc1cc(C(=O)N[C@@H](C)C(=O)N2CCC3(CC2)NCCc2[nH]cnc23)cc(OCC)c1OCC 4.98%
COCCCNC(=S)N/N=C/c1ccccc1O 12.5%
COc1ccc(CNC(=S)N/N=C/c2ccc(OC)c(OC)c2)cc1 4.58%
Oc1cccc(/C=N/NC(=S)NCCN2CCOCC2)c1O 50.5%
CCOc1ccc(CNC(=S)N/N=C/c2ccc(OC)c(OC)c2)cc1 9.25%
COc1cc(/C=N/NC(=S)NCCN2CCOCC2)cc(OC)c1O 30.1%
S=C(NCCN1CCOCC1)N/N=C/c1ccccc1 2.2%
COCCCNC(=S)N/N=C/c1ccc(O)cc1 46.2%
COc1cc(/C=N/NC(=S)NCCN2CCOCC2)cc(OC)c1OC 12.4%
CC(=O)c1cccc(NC(=S)NC(=O)c2ccccc2Br)c1 4.36%
COCCn1c(-c2ccc(Br)cc2)csc1=Nc1cccnc1 8.06%
O=C(CN1CCN(C(=O)c2ccco2)CC1)Nc1ccc(Cl)c(S(=O)(=O)N2CCOCC2)c1 0.58%
O=C(Nn1cnnc1)C(Sc1ccccc1)c1ccccc1 (centres undefined) 1.32%
O=C(NCCF)[C@H]1C[C@@H]1[C@H](NP(=O)(c1ccccc1)c1ccccc1)c1ccccc1 3.51%
COc1ccc2oc(C(=O)OCC(=O)Nc3ccc(N4CCOCC4)cc3)c(C)c2c1 14%
CC(C)CCn1c(CN2CC(C)OC(C)C2)nc2c1c(=O)n(C)c(=O)n2C (centres undefined) 4.84%
CC(C)Oc1ccc(Br)cc1/C=N\NC(N)=S 16%
CC(C)NC(=O)c1nn2c(C(F)(F)F)cc(-c3ccco3)nc2c1Cl 10.7%
Cn1c(=O)n(-c2cccc(Cl)c2)c(=O)n1C 10.7%
Cc1nn(-c2cccc(Cl)c2)nc1C(=O)O 6.68%
O=C1Nc2cc(Cl)ccc2Nc2cscc21 14.2%
CCOc1cc(C(C(=O)NCC2CCCO2)N(C(=O)Cn2nnc3ccccc32)c2ccccc2C)ccc1O (centres undefined) 9.12%
O=C(Nc1ccccc1)/C(=C\c1ccncc1)NC(=O)c1ccccc1 5.96%
Cc1ccc(NC(=O)/C(=C/c2ccncc2)NC(=O)c2ccccc2)cc1 13.5%
O=C(Nc1ccccc1)/C(=C\c1cccs1)NC(=O)c1ccccc1 10.4%
Cc1ccc(NC(=O)/C(=C\c2cccs2)NC(=O)c2ccccc2)cc1 3%
CC(=O)Nc1ccc(NC(=O)/C(=C/c2ccco2)NC(=O)c2ccccc2)cc1 14.8%
O=C(Nc1ccc(C(=O)O)cc1)/C(=C\c1ccco1)NC(=O)c1ccccc1 7.81%
COc1cc(CN2CCCC(C(=O)Nc3ccccc3Oc3cccnc3)C2)ccc1F (centres undefined) 7.89%
CCOC(=O)c1[nH]c2c(c1-c1ccccc1)C(=O)CC(c1ccc(OCC)cc1)C2 (centres undefined) -10.4%
C=CCOc1ccc(CNCc2cccnc2)cc1 2.27%
Cn1c(N2CCN(C(c3ccccc3)c3ccccc3)CC2)nc2ccccc21 0.51%
Cc1cc2nc3c(c(C(F)(F)F)n2n1)CCCC3 3.17%
COc1cc(/C=C2\CCCc3c2nc2ccccc2c3C(=O)O)cc(OC)c1O 30.3%
COc1ccc(/C=C2\CCc3c2nc2ccccc2c3C(=O)O)cc1OC 6.95%
COc1cccc(N2CC(NS(=O)(=O)c3ccc4ccccc4c3)CC2=O)c1 (centres undefined) 11%
Cc1ccc(O)c(Sc2cc(C)ccc2O)c1 5.68%
Nc1ccccc1SSc1ccccc1N 22.8%
O=S(=O)(c1ccc(-c2cnc(C3CC3)o2)cc1)N1CCN(c2ccccc2)CC1 7.98%
O/N=C1\CCCc2ccc(Cl)cc21 3.89%
Cc1cc(C)n(CCc2nc(-c3cccs3)cs2)n1 0.46%
Cc1cc(C)n(CCc2nc(-c3ccc(C)o3)cs2)n1 28.1%
CC(O)c1nc2cc([N+](=O)[O-])ccc2n1Cc1ccccc1 (centres undefined) 7.32%
O=C(/C=C/c1cccc(Cl)c1)NCc1cccs1 -0.755%
COc1ccc(NC(=O)COc2ccc(C)c(C)c2)cc1S(=O)(=O)N1CCCCC1 5.04%
Cc1cccc(OCCn2ccnc2)c1C 12.1%
CC(C)Cn1c(=O)c(C(=O)NCc2ccc3c(c2)OCO3)c(O)c2ccccc21 -14.6%
CCOC(=O)C1(C)C=C(Nc2ccc(NC(C)=O)cc2)C(=O)N1c1ccc(NC(C)=O)cc1 (centres undefined) 6.98%
CCOC(=O)C1(C)C=C(Nc2ccc(C)cc2)C(=O)N1c1ccc(C)cc1 (centres undefined) 12.1%
COc1ccc(C)c2sc(=NC(=O)c3cccc(N4C(=O)CCC4=O)c3)n(C)c12 14.4%
COC(=O)c1c(C(=O)OC)c2ccccn2c1C(=O)c1ccccc1 10.4%
Cc1ccc(N=C(N)N=C(N)N)cc1 6.91%
Cc1ccc(-c2nc(C=Nc3ccc(O)cc3)c(O)o2)cc1 23.6%
O=C1CC(NS(=O)(=O)c2cc(F)ccc2F)CN1c1cccc(F)c1 (centres undefined) 4.86%
CCc1ccc[n+](-c2nc3ccccc3nc2C(=C=[N-])C#N)c1 11.3%
CN1CCN(C(=O)c2cccn(Cc3ccc(C(F)(F)F)cc3)c2=O)CC1 2.45%
COc1ccc(C2CC(=O)N3CN(Cc4ccco4)CSC3=C2C#N)cc1 (centres undefined) 36.8%
COc1ccc(OC)c(C2CC(=O)N3CN(c4cccc(Cl)c4)CSC3=C2C#N)c1 (centres undefined) 21.8%
CCOC(=O)c1ccc(N2CSC3=C(C#N)C(c4cccs4)CC(=O)N3C2)cc1 (centres undefined) 28.9%
COc1cccc(C2CC(=O)N3CN(c4cccc(Cl)c4C)CSC3=C2C#N)c1OC (centres undefined) 25.5%
N#CC1=C2SCN(c3ccccc3)CN2C(=O)CC1c1cccs1 (centres undefined) 25.3%
CCOC(=O)c1ccc(N2CSC3=C(C#N)C(c4ccc(OC)cc4OC)CC(=O)N3C2)cc1 (centres undefined) 31%
COc1ccc(OC)c(C2CC(=O)N3CN(c4ccccc4)CSC3=C2C#N)c1 (centres undefined) 35.4%
COc1ccc(C2CC(=O)N3CN(c4ccc(C)c(Cl)c4)CSC3=C2C#N)cc1 (centres undefined) 34.4%
COc1ccc(-c2nn(-c3ccccc3)cc2/C=C/C(=O)O)cc1[N+](=O)[O-] 18.4%
C#CCOCCOCCOCCNc1nc(N2CCN(C(=O)[C@H]([C@@H](C)CC)n3cc([C@@H](N)CC(C)C)nn3)CC2)nc(N2CCN(C(=O)[C@H]([C@@H](C)CC)n3cc([C@@H](N)CC(C)C)nn3)CC2)n1 3.81%
CC(C)c1ccc(NC(=O)CSc2ncccc2C(=O)Oc2cccc([N+](=O)[O-])c2)cc1 16.9%
CCc1cc2c3c([nH]c2cc1S(=O)(=O)N1CCC2(CC1)OCCO2)CCCC3=O -0.36%
CCN(C(=O)Cn1cnc2c(nc3n2CCCCC3)c1=O)c1cccc(Cl)c1 18.9%
C#CCn1c(=NC(=O)c2cc(-c3cccs3)nc3ccccc23)sc2cc(S(N)(=O)=O)ccc21 8.04%
O=C(O)C1CCCCC1C(=O)Nc1ccc(OCc2ccccc2)cc1 (centres undefined) 9.44%
COc1cc(/C=C/c2nc3ccccc3c(=O)[nH]2)cc(Br)c1O -2.29%
CCOC(=O)c1[nH]c2ccccc2c1NC(=O)CC(C)(C)C -0.46%
O=C(O)CCC(=O)Nc1ccc(Cc2ccc(NC(=O)CCC(=O)O)cc2)cc1 5.94%
O=C(O)CCC(=O)Nc1ccc(F)cc1 12.5%
CC1CCCC(NC(=O)C2CCN(S(=O)(=O)c3cnc[nH]3)CC2)C1C (centres undefined) 10.4%
COc1ccccc1N1CCN(S(=O)(=O)c2cc(C(F)(F)F)cc(C(F)(F)F)c2)CC1 4.92%
CCOC(=O)C1(C)NC(c2ccc(O)cc2)C2C(=O)N(c3ccccc3)C(=O)C21 (centres undefined) 2.88%
O=C(Nc1ccc2nc(-c3cccs3)c(-c3cccs3)nc2c1)NC1CC1 -4.56%
O=C(NCCO)Nc1ccc2nc(-c3ccco3)c(-c3ccco3)nc2c1 52.6%
O=[N+]([O-])c1ccc(/C=N/N2CCN(Cc3ccccc3)CC2)cc1 8.88%
O=C1NN(c2ccc(F)cc2)C(=O)/C1=C\c1cnn(-c2ccccc2)c1 2.23%
CN(C)c1ccc(/C=N/N2C(=O)c3ccccc3C2=O)cc1 21.5%
Cc1ccccc1N1C(=O)c2cccc3cccc(c23)C1=O 4.81%
CCN(CC)c1ccc(C=O)c(OC)c1 11.8%
CCN(CC)c1ccc(C(=O)N/N=C/c2ccc(OC)cc2OC)cc1 0.86%
CCOC(=O)/C=C/c1cnn(-c2ccccc2)c1 -1.48%
